# In the library only some 4.1% were active in any assay of this set; here they are far more common.
# hcDAF-12 act = H. contortus DAF-12 nuclear receptor activators, primary screen, cell-based, luminescence, HEK293, lit1-tk-luc reporter; HEK293 hcDAF-12 lit1-tk-luc reporter; 0% DMSO, 100% Δ7-dafachronic acid; activation, % at 6.8 µM; 1.4% of 370,000 active; AID 652067, 2013;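 active = activation above the mean of all tested compounds plus 3 SD, cut at about 5.5% in these data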;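 also: 100% = response to 3 µM Δ7-dafachronic acid high control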
# ssDAF12 agonist = S. stercoralis DAF-12 nuclear receptor activators, primary screen, cell-based, luminescence, HEK293, GRIP1 co-expression, lit1-tk-luc | Nuclear hormone receptor DAF-12 (Strongyloides stercoralis) | HEK293 ssDAF-12/GRIP1 lit1-tk-luc reporter; % of 3 µM dafachronic acid response | activation, % at 6.8 µM | 1% of 370,000 active | AID 652126, 2013;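 active = activation above the mean over all tested compounds plus 3 SD, cut at about 0.9% in these data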;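 also: 0% = DMSO-only wells and 100% = 3 µM delta7-dafachronic acid wells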
# PolyA inhibitor = polyadenylation inhibitors in yeast reporter cells, primary screen, luminescence, S. cerevisiae | AID 1875, 2009 | S. cerevisiae SKY197-pL101 polyadenylation reporter, beta-gal luminescence; efflux-impaired pdr1/pdr3 knockout yeast; score 100 = 6 SD above DMSO | 0.02% of 300,000 active | activity score, % at 12 µM;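 active = lowest replicate activity score at least 50, where 100 means six control SD above control mean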;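 also: yeast exposed to compound for 9 h at 30 °C; higher score means more reporter readthrough which indicates perturbed polyadenylation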
# DAX1 inh-1 = DAX1 (NR0B1) inhibitors on StAR promoter, primary screen, cell-based, luminescence, SF-1 (NR5A1), full-length DAX-1; HEK293T StAR-luciferase reporter, SF-1/DAX-1 repression relief; 1.1% of 370,000 active; inhibition, % at 6.8 µM;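 active = inhibition above the mean over all tested compounds plus 3 SD, cut at about 3.6% in these data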;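 also: 0% = DAX-1 cells with DMSO and 100% = cells lacking DAX-1 with DMSO; higher inhibition means more luminescence from relief of DAX-1 repression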
# hgDAF-12 ag = H. glycines DAF-12 receptor agonists, primary screen, cell-based, luminescence, HEK293, GAL4 fusion, UAS-luciferase. AID 687014, 2013. 1.8% of 370,000 active. Nuclear hormone receptor DAF-12 (Heterodera glycines), GAL4 fusion. HEK293 GAL4-hgDAF12 UAS-luciferase reporter, agonist luminescence; normalized to butyrate control. activation, % at 6.8 µM;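 active = activation above a cutoff set at the mean of all screened compounds plus 3 SD, cut at about 10% in these data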;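 also: 0% = DMSO wells and 100% = sodium butyrate wells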
# DAX1 inh-2 = DAX1 (NR0B1) inhibitors, primary screen, cell-based, HEK293, Gal4-DAX1, luciferase luminescence; HEK293 Gal4-DAX1 luciferase reporter; AID 504766, 2011; 0.99% of 340,000 active; inhibition, % at 6.75 µM;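 active = inhibition above the mean over all tested compounds plus 3 SD, cut at about 4.2% in these data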;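 also: 0% = DAX1-transfected cells with DMSO and 100% = empty-vector control cells with DMSO; inhibition shows as a rise in luminescence from relieved DAX1 repression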
# Target sequence (P51843 207-470 limits assumed): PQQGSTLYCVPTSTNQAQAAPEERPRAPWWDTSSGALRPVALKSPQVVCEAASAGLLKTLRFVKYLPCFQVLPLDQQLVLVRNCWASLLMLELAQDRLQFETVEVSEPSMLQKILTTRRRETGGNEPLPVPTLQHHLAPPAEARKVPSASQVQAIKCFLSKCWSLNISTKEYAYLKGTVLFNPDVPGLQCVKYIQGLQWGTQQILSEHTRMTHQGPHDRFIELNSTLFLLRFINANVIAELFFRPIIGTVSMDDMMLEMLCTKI
# hgDAF12 ag = H. glycines DAF-12 receptor agonists, confirmation, cell-based, luminescence, HEK293, GAL4-LBD fusion | AID 743050, 2013 | HEK293 GAL4-hgDAF12 luciferase reporter, agonist mode; percent of butyrate response | activation, % at 6.8 µM | shares compounds with hgDAF-12 ag | 80% of 3,300 active;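 active = mean activation over triplicate wells above the hit cutoff derived from the earlier primary screen, cut at about 11% in these data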;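 also: 0% = DMSO low control and 100% = 2 mM sodium butyrate high control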
# LXRb DAF12 ctr = LXR agonists, Gal4 luciferase reporter, confirmation, counter-screen for hgDAF-12 agonist project, cell-based, luminescence, HEK293, H. glycines campaign; shares compounds with hgDAF-12 ag; 24 h; AID 743051, 2013; activation, % at 6.8 µM; 3,300 tested, under 10 active;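 active = mean activation of the triplicate above a set limit carried over from the primary screen, none filed active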
# The depositor's hits bear a star; · = no result shown.
SMILES,hcDAF-12 act,ssDAF12 agonist,PolyA inhibitor,DAX1 inh-1,hgDAF-12 ag,DAX1 inh-2,hgDAF12 ag,LXRb DAF12 ctr
Cc1ccc(C(=O)Nc2ccc(SC(F)F)cc2)s1,5,-1,-12,4.2*,20*,2,13*,1
COc1ccc(NC(=O)C2=Cc3cccc(OC)c3OC2)cc1,0,-1,-12,2,15*,2,10,0
CC(C)N(CCO)C(=O)CCc1nnc(CCCc2ccccc2)o1,1,-1,9,0,2,3,·,·
O=C(c1ccc2nc(Cc3ccccc3F)oc2c1)N1CCCC1,5,0,-4,3,15*,2,14*,0
CCc1c(-c2ccccc2)nc2sc3c(c2c1N)CCCC3,1,0,0,1,2,2,·,·
CC(=O)Nc1ccc2[nH]ccc2c1,0,-1,23,0,1,0,·,·
C[C@H](c1ccccc1)N1C[C@@H](COCc2ccccc2)Oc2cccc(Oc3ccc(F)cc3)c2S1(=O)=O,-1,-1,·,-2,-3,·,·,·
C/C(=N\NC(=O)C1CC1)c1ccc(NC(=O)c2ccc(Br)o2)cc1,3,-1,6,2,8,·,·,·
COc1ccccc1N1CCN(C2=Nc3cccc4cccc2c34)CC1,-1,0,21,4.0*,13*,0,8,0
CN1CCCCC(NC(=O)c2ccc(F)c(F)c2)C1=O (centres undefined),0,-1,·,-1,0,·,·,·
COc1ccccc1C(=O)N/N=C(\C)c1ccc(NC(=O)Cc2ccccc2)cc1,5,0,11,2,7,1,·,·
CCCSc1nsc(NC(=O)CC)n1,4,-1,-7,3,17*,1,11*,1
CCN(CC)CCCN1C(=O)C(=O)/C(=C(/O)c2ccc(OC)cc2)C1c1ccco1 (centres undefined),1,-1,-9,0,14*,0,4,0
COc1ccccc1/C=C/CN1CCSCC1,-1,-1,33,0,16*,0,0,0
Cc1ccc(-c2cc(C(=O)N3CCCCCC3)no2)cc1,5,1.3*,-22,3,14*,0,21*,1
CC1CCc2nc3sc4c(c3c(N)c2C1)CCCC4 (centres undefined),-1,0,-8,3,14*,-1,11*,0
CSc1nc2ccc(NC(=O)C3=NN(c4ccccc4)C(=O)CC3)cc2s1,1,-1,12,-1,-3,-1,·,·
CCCCNC(=O)C[C@H]1C[C@@]2(C(=O)OC)C(=C[C@H](C(C)(C)C)O[C@@H]2C)N(Cc2ccccc2)C1=O,1,-1,·,-1,1,·,·,·
Cc1cc(N2CCOCC2)ccc1/C=C1/SC(=O)NC1=O,5,0,-11,1,16*,1,9,0
CCN(CC)c1ccc(NC(=O)c2ccc(Br)o2)cc1,3,0,9,4,16*,5.0*,15*,1
c1ccc(CC(Nc2cccnc2)c2ccccc2)cc1 (centres undefined),1,-1,·,-1,-2,·,·,·
COc1ccc(NC(=S)NC(=NS(=O)(=O)c2ccc(Cl)cc2)c2ccccc2)cc1,2,1,·,3,13*,2,10,0
O=C(Nc1nnc(Cc2ccc(Cl)cc2)s1)C1CCCO1 (centres undefined),-1,-2,20,1,-2,2,·,·
O=C(C[n+]1cc(Br)cc2ccccc21)c1ccc(Br)cc1,5,-1,-17,0,1,-1,·,·
O=c1[nH]c2ccc(NS(=O)(=O)c3ccc(F)c(Cl)c3)cc2[nH]1,0,-1,7,0,-1,-1,·,·
SMILES,hcDAF-12 act,ssDAF12 agonist,PolyA inhibitor,DAX1 inh-1,hgDAF-12 ag,DAX1 inh-2,hgDAF12 ag,LXRb DAF12 ctr
CCOc1ccc(N(CC(=O)Nc2c(C)n(C)n(-c3ccccc3)c2=O)S(=O)(=O)c2cccs2)cc1,1,-1,·,-1,-1,·,·,·
O=C1CCC(OCc2ccccc2)CCN1[C@H](CSc1ccccc1)Cc1ccccc1 (some centres undefined),-1,-1,·,-1,-2,·,·,·
C=CCSc1nnc(-c2ccc(Cl)cc2Cl)o1,4,0,-29,3,14*,2,14*,1
Cc1ccc(S(=O)(=O)N2CCC(C(=O)Nc3cc(C(F)(F)F)ccc3N3CCOCC3)CC2)cc1C,1,-1,12,-2,-1,1,·,·
Cc1cc(/C=C2\SC(=S)NC2=O)c(C)[nH]1,1,0,12,1,-1,0,·,·
Nc1ncnc2c1ncn2[C@@H]1O[C@H](C(=O)N[C@@H](CCc2ccccc2)C(=O)N2CCN(C(=O)N3CCOCC3)CC2)[C@@H](O)[C@H]1O,0,-1,·,1,-3,·,·,·
Nc1ccc(-c2nc3ccc([N+](=O)[O-])cc3[nH]2)cc1,2,0,6,4.3*,16*,2,15*,1
CN(C)c1ccc(/C=C/C(=O)c2ccc(O)cc2)cc1,4,0,·,3.7*,19*,5.5*,14*,1
COc1ccccc1Cc1c(-c2ccc(C#N)cc2)nc2ccc(C)cn12,-1,-1,·,1,3,·,·,·
O=C(NCc1ccco1)c1cc(-c2ccc(F)cc2)on1,2,-1,-9,2,17*,2,15*,0
Cc1ccc(NC(=O)c2ccc(CSc3nnc(C)s3)cc2)cc1,4,0,6,2,16*,3,14*,1
CCC(=O)NC(=S)Nc1ccc(-c2nc3ccc(C)cc3s2)cc1,1,-1,0,2,17*,0,13*,0
O=C(Nc1nc(-c2nc3ccccc3s2)cs1)c1ccco1,2,0,7,4.5*,19*,1,7,0
O=C(Nc1nc(=O)c2ccccc2s1)c1ccc(Cl)cc1,0,0,-32,0,1,0,·,·
